Test results reported in PubChem BioAssay AID1347426 (Functional Genomics Laboratory (NCATS/FGL), 2020).
Among all 31,000 sequences or so, about 1,400 (4.5%) were called active. The full list was thinned out, with actives kept by preference. Unmarked numbers belong to inactive results.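 How the source made its calls: active means median seed-adjusted z-score above 1 or below -1; inactive means the rest.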

Experiment: Novel Modifiers of Survival Motor Neuron (SMN) Protein: Gene Identification via Genome-wide siRNA Screen;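 further: luminescence tracks full-length SMN protein made from the SMN2 reporter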
Details: HEK293T SMN2-luciferase reporter, siRNA knockdown, 72 h; actives lie on both sides
In short: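 HEK293T cells stably expressing an SMN2 splicing/cDNA-luciferase reporter were reverse-transfected with a druggable-genome siRNA library and read by luminescence at 72 hours; hits defined by MAD score above 1.0 or below -1.0.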

In the case of GUUAUGCCUUUAUUAAUUUTT against SF3B4, the median seed-adjusted z-score is reported as -2.56 (active).
In the case of GCAGGAUGCUGUCAACAUATT against PSMD4, the median seed-adjusted z-score is reported as 1.46 (active).
With CCACCUAGCUUGUAACGAATT against EP400 the median seed-adjusted z-score was 1.83 (active).
In the case of GGACACGGGUGUCAUCCUATT against UBASH3A, the median seed-adjusted z-score is reported as -1.1 (active).
For CUGCUACCUCUGACCCAAATT against DTD1, the median seed-adjusted z-score was -1.58 (active).
In the case of AGAUAUUUGUUAUCGCUGUTT against CNBP, the median seed-adjusted z-score is reported as -1.14 (active).
In the case of GAUUACCCUUAGAUCAUAUTT against NARG1, the median seed-adjusted z-score is reported as -1.02 (active).
In the case of GAAUUGGGCUUGUUGAUAUTT against KCNB2, the median seed-adjusted z-score is reported as 1.22 (active).
In the case of CACCUGUUCUAUCACAGUATT against NOP2, the median seed-adjusted z-score is reported as 1.15 (active).
For GCAGUUCCCUUAGAGCUAGTT against MAP4, the median seed-adjusted z-score was 1.67 (active).
In the case of GAUGAUUACCAGGAACGAATT against CAPRIN1, the median seed-adjusted z-score is reported as 1.36 (active).
With GCAUUUACUCGCUCUUCAATT against KCNK12 the median seed-adjusted z-score was 1.04 (active).
With CCAUAUGAGUCCUAUGAGATT against SMURF1 the median seed-adjusted z-score was -1.4 (active).

Compared with GGAUAUUACAGCUAUUUGATT against USP10, CAACUGCAGCAGAUUCUAATT against MNAT1 is lower in median seed-adjusted z-score: 0.182 for the first, -0.335 for the second.

First: GACCAGAUCUUUAAUCUCATT against RGS10
Second: CAACACCGCCCACAACAAATT against TRIM25
The median seed-adjusted z-score of the first is lower: 0.304 for the first, 0.859 for the second.

Going from CGGGAGUUUUUGGAACUGATT against MMS19L to GGAAGCUCCUUGUCAAGAUTT against MECP2, the median seed-adjusted z-score falls from 0.898 to -0.332.

First: GCAAGAGAAUUAGAUCAGATT against SLC16A12
Second: CCAUCGUCAACAUACGGAATT against TRIT1
The median seed-adjusted z-score of the first is lower: 0.0219 for the first, 0.794 for the second.

First: GUGUGGAUCUGUGGACUCATT against CRB2
Second: CACUAAGAGAAAAUCUGAATT against GALNT13
The median seed-adjusted z-score of the first is higher: 0 for the first, -0.0149 for the second.

Going from GGUUGUAGAGUUGAAAGUUTT against UBE2O to GCCGUUUAAUACCCGAUGATT against RNF125, the median seed-adjusted z-score rises from 0.125 to 0.204.

Compared with AUGGUUACCUGUUCACCUATT against SLC7A10, GUCAAAGAGUGACAACUUUTT against CALB2 is higher in median seed-adjusted z-score: -0.732 for the first, 0 for the second.

First: GGAGUGAUGAUAACGAGGATT against LATS1
Second: GAGUUGUCGACACCACUUATT against PROS1
The median seed-adjusted z-score of the first is lower: 0 for the first, 0.436 for the second.

Going from GACAGUUUCCCUACAAGAATT against MAP2K7 to CAGAUUGUCUGAUUCGAUUTT against TRIP11, the median seed-adjusted z-score rises from -0.772 to 0.333.

Going from AGGGAGGUGUUUAACGGCATT against HMOX1 to CCUUGUUUAUCAUAAGGGATT against ZNF613, the median seed-adjusted z-score falls from 0.45 to -0.189.

First: GCAAGUACCUGUAAUUGAATT against KLF3
Second: CCUUGACUGUGGACAACAATT against PURA
The median seed-adjusted z-score of the first is higher: 0.628 for the first, -0.0185 for the second.

Going from GGAAUGAUCUGACUAACUUTT against PECI to GAAAAUUGCUCACUUUGAUTT against DAPK2, the median seed-adjusted z-score rises from -0.0254 to 0.268.

Going from GAAGAACUCGAAUAUGUCATT against ASNSD1 to CUUAAUCACUUGCAUAAAATT against GALR1, the median seed-adjusted z-score falls from 0.437 to -0.721.

First: GCCUUAAGGUCAAGGUCUATT against UNC5B
Second: GCAUUGGAGGUGAUCCUUUTT against SUCLG1
The median seed-adjusted z-score of the first is higher: -0.0207 for the first, -0.63 for the second.

Compared with CAUUCGCAAAGGUAUCAUUTT against SLC20A2, GAGUGGAAAUUUCACCUAUTT against IFNAR2 is lower in median seed-adjusted z-score: -0.0546 for the first, -0.219 for the second.

Going from UCAGUAUCUUGGUCCUGUATT against CALCB to CCGCAGAUCCUGUAGACUATT against PARD3B, the median seed-adjusted z-score rises from 0 to 0.306.

First: GAGAACAUGUUGUUCCGCUTT against SSPO
Second: GGGAUACAUUUAAGCGCAATT against SYTL2
The median seed-adjusted z-score of the first is higher: 0.397 for the first, 0.211 for the second.

First: AGAGGCUGCGGUUCAAAGATT against PTP4A3
Second: GAUCCUGAGUUAGAGAAGATT against METTL3
The median seed-adjusted z-score of the first is higher: 0.354 for the first, 0.261 for the second.

Compared with UCUCCUUCUUCGGAACGAATT against SCAMP5, GACUGUAUCCAAACGAAUUTT against SLITRK2 is higher in median seed-adjusted z-score: -0.303 for the first, -0.246 for the second.

Compared with GCUUCUCGGCUGUCCAUGATT against CLCNKB, GAAUAAGCCGUGUACUGAUTT against CASD1 is lower in median seed-adjusted z-score: 0.428 for the first, 0.202 for the second.

Going from GAUUCAGUGUGGGAGAGUUTT against MCAT to CGAGGACAUUGAUAACGAATT against CCNB2, the median seed-adjusted z-score rises from 0 to 0.0328.

Going from CCUCCGAAUUCUCAACAUATT against CSNK1E to CGAAUCAUUUGGGAAUUGATT against IDH1, the median seed-adjusted z-score rises from -0.796 to 0.421.

Compared with ACUUUGCAAUCGCUCAAAATT against NPTX1, CAAUCUUCUUGGGAUUAUUTT against TRPC7 is higher in median seed-adjusted z-score: -0.117 for the first, 0.146 for the second.

Compared with GGGAGAAGGUGAGCAGUAUTT against ZYX, CAGCCAUGAUAAUAAAGCUTT against RARRES2 is lower in median seed-adjusted z-score: 0.273 for the first, -0.125 for the second.

Going from GGAUGAUCGUGACAAGUUUTT against ATP1B3 to GAGAAGAUGUGGACAUACATT against GRIA1, the median seed-adjusted z-score rises from -0.225 to 0.927.

First: GAAGCUCUCUUGACUAUGATT against FKBP3
Second: AGACUUUGUUGUUACACUUTT against SYPL1
The median seed-adjusted z-score of the first is higher: -0.102 for the first, -0.457 for the second.

Compared with GGAAGUUCGCAGAAAAGUATT against PDIA5, CGGUACUACCCAAACGUCATT against APOBEC3D is lower in median seed-adjusted z-score: 0.989 for the first, -0.0215 for the second.

First: GAACUUUCCUGUUACCUUUTT against CD81
Second: CAUCGUCCAUGACAAGUCATT against GTF2IRD1
The median seed-adjusted z-score of the first is higher: 0 for the first, -0.282 for the second.
